Only some compounds are listed: those with a hit (about 12% of all), similar ones and a draw of the others.
Shiga inhibitor: blocks Shiga toxin action in Vero cells | Vero cells, Shiga toxin protein synthesis inhibition reporter | inhibition, % at 38.7 µM | 9.2% of 290,000 active | AID 2315; in the data active means inhibition mostly above about 28%, no sharp cut-off; inactive means mostly below about 43%; further: 0% is about no effect
SARS PLpro yeast-1: SARS-CoV PLP inhibition in yeast | S. cerevisiae expressing SARS-CoV PLpro, growth rescue | Potency, µM (titrated, usually from 32.9 µM), without a hit: at the highest dose activity, positive = growth rescue, hits mostly activators | 0.19% of 330,000 active | AID 485353; further: potency means the concentration at half of the fitted maximal effect; 0% is about no effect; nearly all actives have a fitted effect of over 55% in size
Cycloheximide cs: counter-screen hit for Shiga toxin inhibitors, cycloheximide. 12% of 300,000 active. max response, %. cell reporter, cycloheximide protein synthesis inhibition counterscreen; in the data active means max response mostly above about 13%, no sharp cut-off; inactive means mostly below about 14%; further: read at 38.3 µM for the half of the compounds with a filed dose; 0% is about no effect
NS1 function inh: influenza NS1 inhibition; AID 2326; 0.4% of 270,000 active; Potency, µM (top dose mostly 46.1 µM), without a hit: at the highest dose activity, positive = more growth; further: potency means the concentration at half of the fitted maximal effect; actives are rising curves; nearly all actives have a fitted effect of over 50% in size
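Recovery from NS1-induced slow growth read by OD600 in budding yeast switched to galactose assay medium (pH 6.0, -URA) at 1:100 dilution. Compound 23 nl per well; the matching strain lacking NS1 serves as control.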
SARS PLpro yeast-2: Validates SARS-CoV PLpro inhibitor hits in yeast; shares compounds with SARS PLpro yeast-1; yeast expressing SARS-CoV PLpro, growth phenotype rescue; calls only; 19% of 1,000 active; AID 652038; call rule not given here
An asterisk follows results filed as active; i = inactive; ? = inconclusive; nt = not tested or not shown; + = active, no number; ! = not confirmed by another sample. Unless noted, the call rests on the fitted dose curve.

SMILES | Shiga inhibitor | SARS PLpro yeast-1 | Cycloheximide cs | NS1 function inh | SARS PLpro yeast-2
COc1ccc(C2=NOC(C(=O)Nc3cccc(O)c3)C2)cc1 (centres undefined) | 4 | 1% | 11 | -2% | nt
Cc1cc(C(=O)NNC(=O)c2ccc(S(=O)(=O)N(C)C)cc2)c(C)o1 | -3 | 2.5µM* | -2 | 11% | i
CC(C)C[C@H]1CN=C(N(C)C)N1CCCCc1ccccc1 | nt | 6.3µM* | nt | nt | i
COc1cc(CNCc2ccccn2)ccc1OCc1ccc(Cl)cc1 | 36 | ? | 16 | -7% | i
COc1ccccc1C(=O)NCCOc1ccc(C(C)(C)C)cc1 | -5 | -3% | 1 | -54% | nt
CCN(CC)c1ccc(/C=N/NC(=O)c2c(Cl)cnn2C)c(O)c1 | 56* | ? | 44* | -64% | i
COc1cccc(N2CCN(C(=O)C3CCN(S(=O)(=O)c4ccc5c(c4)CC(C)N5C(C)=O)CC3)CC2)c1 (centres undefined) | 1 | -6% | -1 | -1% | nt
CC1CCCN(S(=O)(=O)c2ccc(NC(=O)C3CC(=O)N(c4ccccc4)C3)cc2)C1 (centres undefined) | 12 | 7% | 10 | 6% | nt
Cc1cc([N+](=O)[O-])nn1Cc1ccc(C(=O)N/N=C/c2ccc(O)cc2O)cc1 | -2 | 3.2µM* | -5 | 28% | ?
CN(C)S(=O)(=O)c1ccc(Cl)c(C(=O)NC2CCCCCCC2)c1 | 4 | 11% | 2 | 5% | nt
O=C(CCl)Nc1cccc2ncccc12 | -13 | 11µM* | -2 | -2% | +
NC(=S)Nc1cccc2cccnc12 | 15 | ? | 4 | 3% | i
O[C@@H](c1cc(-c2ccc(Cl)cc2)nc2ccccc12)C1CCCCN1 (some centres undefined) | nt | nt | nt | -10% | nt
COc1ccc(CCNC(=O)CNS(=O)(=O)c2ccc(F)c(Cl)c2)cc1OC | -9 | 7% | 5 | 5% | nt
C=CCc1cc(OC)ccc1OCCN(C)Cc1ccccc1 | -5 | ? | -1 | -2% | i
O=[N+]([O-])c1ccc(Cl)c(/C=N/n2c(COc3ccccc3)n[nH]c2=S)c1 | -11 | -8% | -6 | 0% | nt
O=C(Nc1ccc(CN2CCOCC2)cc1)c1ccc(-c2cccc([N+](=O)[O-])c2)o1 | 3 | 2% | 15 | -2% | nt
Cc1cc(/C=N/NC(N)=S)c(C)n1-c1ccc(Cl)c(Cl)c1 | -47 | ? | -1 | 23% | i
Cc1ccc(C)c(N2CC(=O)N(c3cc(C)ccc3C)CC2=O)c1 | -7 | ? | -2 | 2% | i
CN1CCS/C1=C\C=C1/SC(=S)N(CC(=O)O)C1=O | -2 | 0% | -2 | nt | nt
Cc1ccc(S(=O)(=O)N2CCOCC2)cc1NC(=O)COC(=O)COc1ccccc1[N+](=O)[O-] | nt | 13% | nt | nt | nt
Nc1nonc1C(=Nc1ccccc1)NO | -2 | ? | 1 | -3% | i
CCCCOC(=O)C[N+](C)(C)CCOC1CC2CCC1(C)C2(C)C (centres undefined) | -4 | nt | -3 | 1% | i
O=C1c2ccccc2C(=O)N1CCCCON1C(=O)c2ccccc2C1=O | -2 | 25% | -3 | 6% | nt
Cc1ccc(/C=N/NC(=O)c2ccc(C(=O)N/N=C/c3ccc(C)s3)o2)s1 | -3 | -2% | 1 | 3% | nt
SMILES | Shiga inhibitor | SARS PLpro yeast-1 | Cycloheximide cs | NS1 function inh | SARS PLpro yeast-2
CCOc1ccc(OCCCC(=O)O)cc1 | -14 | 6% | 6 | -55% | nt
CCOC(=O)CC(NC(=O)c1ccco1)c1ccc(OC)cc1 (centres undefined) | 21 | ? | 2 | -10% | i
COc1cccc(C2/C(=C(\O)c3ccc4c(c3)OCCO4)C(=O)C(=O)N2Cc2cccnc2)c1 (centres undefined) | 4 | ? | 9 | -2% | i
O=C(COc1cccc2ccccc12)N/N=C/C=C/c1ccccc1 | -13 | 2% | -3 | -3% | nt
COc1ccc(CCn2c(C)cc(C(=O)CCl)c2C)cc1OC | -24 | 10µM* | -2 | nt | +
C=CCNC(=O)C1CC2Cn3c(nc4cc(Cl)c(Cl)cc43)C2N1C (centres undefined) | nt | ? | nt | nt | i
O=c1[nH]c(C2C3CC4CC(C3)CC2C4)nc2ccccc12 (centres undefined) | -1 | 2.8µM* | 1 | 0% | i
NS(=O)(=O)c1cccc(NC(=O)CCSc2ccccc2Cl)c1 | 68* | ? | 61* | 0% | i
Cc1ccc(N(CC(=O)NC(C)(C)C)C(=O)CNC(=O)c2cccs2)c(C)c1 | 2 | 0% | -2 | 2% | nt
CCOc1ccc(-n2c(O)c(/C=N/NC(=O)C3COc4ccccc4O3)c3ccccc3c2=O)cc1 (centres undefined) | -9 | 11µM* | 5 | ? | ?
COc1cccc(-c2nnc3sc(-c4ccccn4)nn23)c1 | 26 | -1% | 3 | -73% | nt
Cc1ccc(S(=O)(=O)NCc2ccco2)cc1C | 40 | -3% | 9 | 7% | nt
Cc1sc2ncnc(OCC(=O)N3CCN(C(=O)c4ccco4)CC3)c2c1C | 23 | 0% | 0 | nt | nt
Oc1c(C(Nc2cccc(C(F)(F)F)c2)c2ccncc2)ccc2cccnc12 (centres undefined) | -12 | ? | -3 | -7% | i
CC(C)NC(=O)Nc1ccc(Br)cc1Cl | 33 | -4% | 1 | 1% | nt
COc1cc(Cl)ccc1OCc1cc(C(=O)N(C)C2CC(C)(C)NC(C)(C)C2)no1 | -3 | -4% | -2 | -5% | nt
CCn1c(O)c(C=Nc2ccccc2)sc1=O | 35 | -1% | 7 | ? | nt
O=C1C2C3C=CC(C4CC34)C2C(=O)N1/N=C/c1ccc(-c2ccc([N+](=O)[O-])cc2)o1 (centres undefined) | 36 | -4% | -2 | -4% | nt
COC(=O)Cn1c(CN2CCOCC2)nc2c1c(=O)n(C)c(=O)n2C | -4 | ? | -1 | 0% | i
C[C@H](CO)N1C[C@H](C)[C@@H](CN(C)Cc2ccc(C(=O)O)cc2)Oc2c(NC(=O)Cc3ccccc3)cccc2C1=O | nt | 11µM* | nt | nt | i
CN(CC(=O)Nn1cnnc1)S(=O)(=O)c1ccc(Br)cc1 | 13 | 3.5µM* | -1 | -46% | i
COc1ccccc1C(=O)NC(=S)Nc1ccc(NC(=O)c2cccs2)cc1 | 35 | ? | -5 | 24% | i
COc1cccc(-n2nnc3c(=O)n(CC(=O)OCc4ccccc4)cnc32)c1 | 12 | ? | -2 | 13% | i
Cc1cc(C(=O)N/N=C/c2cc(Br)cc([N+](=O)[O-])c2O)c2ccccc2n1 | -4 | 1.8µM* | -1 | -40% | i
Cc1ccc(C)c(N2CCN(C(=O)C3CCCN(S(=O)(=O)c4c(C)[nH]c(=O)[nH]c4=O)C3)CC2)c1 (centres undefined) | -10 | 10µM* | -5 | -1% | i
COc1ccc2[nH]c(=O)c(CN(C(=O)c3cccnc3)c3ccccc3C)cc2c1 | 35 | -1% | 6 | -8% | nt
O=C(CSc1nc2nn(-c3ccccc3)c(=O)c-2c2n1CCCCC2)c1ccc(O)c(O)c1 | nt | 7.1µM* | nt | nt | i
O=c1oc2ccccc2c(O)c1/C=N/c1nc(-c2ccc(O)c(O)c2)cs1 | nt | nt | nt | 18% | nt
Cc1ccc(NC(=O)/C=C/c2ccc3c(c2)OCO3)nc1 | 147* | ? | 57* | 8% | i
CCC1(c2ccccc2)NC(=S)N(c2cccc(C)c2C)N1 (centres undefined) | -7 | 3.2µM* | -3 | 6% | ?
